Data from PubChem BioAssay.
Inconclusive results are not listed. Calls of active or inactive are those of the source.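 The calls were made as follows, unless noted: active = viability loss from added drug above about 55%, and viability with drug at most 40%, in both replicates (limit read from the data, passing the limit was not always enough); inconclusive = both conditions met in only one replicate; inactive = neither replicate meets both conditions.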

Experiments:
[1] = reducers of endogenous Her2 protein level, primary screen, SKBR3 breast tumor cells, AlphaScreen, ATP viability (AID 461;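 active = Her2 level under about 52% in both replicate screens, with viability over 70% of control, limit read from the data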;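 as to Her2 level: lower value means less Her2 protein in the cells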;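 as to viability: percent of carrier control wells set as 100% viability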); settings: 18-24 h, measured here: SKBR3 viability, ATP luminescence, at 10 µM
[2] = target: Receptor tyrosine-protein kinase erbB-2 (Homo sapiens) (UniProt P04626); experiment: as above; settings: 18-24 h, at 10 µM, stronger effect = lower value
[3] = SK-BR-3 cell growth inhibitors, pilot screen, 24 h, human (AID 572;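 active = viability at or below 10% of carrier control in both of two separate runs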;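 also: compound exposure lasted between 18 and 24 h rather than exactly 24 h; 100% = carrier-treated control wells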); settings: SK-BR-3 viability, CellTiter-Glo luminescence, at 10 µM, stronger effect = lower value
[4] = HUVEC growth inhibition – cell-based, human, primary screen (AID 575;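 active = viability at or below 30% in both replicate assays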;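 also: 100% = median of untreated cell wells with 0.1% DMSO on each plate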); settings: HUVEC proliferation, CellTiter-Glo luminescence, 72 h; at 10 µM; stronger effect = lower value
[5] = growth inhibitors of H69AR lung tumor, primary screen, human, duplicate replicates (AID 580;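 active = viability at or under a set limit in both replicates, limit being median viability minus 3 SD, cut at about 48% in these data, passing the limit was not always enough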;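 also: 100% = mean luminescence of untreated wells and 0% = no signal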); settings: H69AR lung tumor cells viability, ATP luminescence, 72 h; at 10 µM; stronger effect = lower value
[6] = reversal of MRP1-mediated doxorubicin resistance, pilot screen, H69AR cells, doxorubicin co-treatment (AID 601); settings: CellTiter-Glo, 72 h, at 10 µM; for differential viability (reversal): stronger effect = higher value
[7] = 384-well plate pilot, post-Golgi transport modulator project, inhibition of yeast transport mutant growth (AID 636; in the data active = inhibition above about 31%); settings: absorbance 615 nm, about 18 h, stronger effect = higher value
[8] = growth suppression of yeast trafficking mutant, preliminary HTS, modulators of trafficking downstream of Golgi apparatus project, 1536-format plate, OD 615 nm (AID 637; in the data active = inhibition above about 30%); settings: yeast transport mutant growth, absorbance 615 nm, 18 h; stronger effect = higher value
[9] = OD615 S. cerevisiae growth inhibition, permissive medium, pilot counter-assay, permissive growth control for S. cerevisiae lifespan shortening project (AID 705;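 active = growth inhibition above 25% in both replicates, a cutoff set 3 SD above the mean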); settings: OD615, 24 h, at 10 µM, stronger effect = higher value
[10] = Restrictive medium S. cerevisiae growth inhibition, OD615, pilot screen of yeast lifespan reduction project, restrictive growth control (AID 706;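 active = growth inhibition above a set limit, 3 SD over mean compound inhibition, in both replicates, cut at about 43% in these data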;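 also: modified DeaD lifespan yeast strain shifted to restrictive glucose medium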); settings: OD615, 48 h, at 10 µM, stronger effect = higher value
[11] = viability gain of MRP-1-high H69AR cells under doxorubicin, pilot screen, MRP-1 activator project, CellTiter-Glo, duplicate (AID 807;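 active = viability increase at or above a cutoff of the median across tested compounds plus 3 SD, cut at about 8.5% in these data, passing the limit was not always enough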;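 also: compound pretreatment 18-22 h then 72 h combined with doxorubicin; 0% = doxorubicin alone and 100% = vehicle without doxorubicin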); settings: H69AR viability with doxorubicin, CellTiter-Glo luminescence; at 10 µM; stronger effect = higher value
[12] = growth suppression of beta-catenin knockout HCT116, pilot screen, human colon tumor cells (AID 823;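 active = cell viability at or below a set limit in both duplicate runs, the limit being the all-compound median minus 4 SD, cut at about 23% in these data, passing the limit was not always enough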;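 also: 0% = wells killed by 20 µM Hyamine and 100% = untreated DMSO cell wells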); settings: CellTiter-Glo, 60 h, at 10 µM, stronger effect = lower value
[13] = growth suppression of PTEN-deleted HCT116, pilot screen, cell-based, HCT116 clonal line, CellTiter-Glo (AID 824;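 active = viability at or below 27.92% in each of two runs, the all-compound median minus 4 SD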;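 also: 0% = 20 µM Hyamine control and 100% = vehicle cell control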); settings: 60 h, at 10 µM, stronger effect = lower value
[14] = inhibitors of the yeast RAM network, pilot screen, dse1pr::URA3 reporter, 5-FOA selection (AID 869;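 active = inhibition over a set limit, the all-compound mean plus 3 SD, in both replicate runs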;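 also: 0% = DMSO wells with no growth and 100% = 10 µM 1-NA-PP1 with full growth; RAM network block rescues cells from 5-FOA so hits raise OD615 growth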); settings: S. cerevisiae dse1pr::URA3 5-FOA growth, OD615, 2 d; at 10 µM; stronger effect = higher value; strain carries analog-sensitive mutant Cbk1 kinase
[15] = RAM signaling pathway blockade in yeast – S. cerevisiae, Pdr1DBD-CYC8 efflux-inhibited sensitized strain, primary screen (AID 1298;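 active = RAM network inhibition above 8.4% in each of two replicates, 3 SD over the compound average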;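 also: 0% = DMSO untreated cells without growth and 100% = 10 µM 1-NA-PP1 full growth; higher means more yeast growth rescued from 5-FOA killing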); settings: S. cerevisiae cbk1-as DSE1-URA3 strain, 5-FOA growth OD615, 2 d; at 50 µM; stronger effect = higher value
[16] = H69AR cells + 2 uM doxorubicin, measured here: viability with 2 uM doxorubicin, stronger effect = lower value
[17] = H69AR cells, compound alone cytotoxicity

Sequence of Receptor tyrosine-protein kinase erbB-2 (Homo sapiens) (P04626 whole entry, looked up): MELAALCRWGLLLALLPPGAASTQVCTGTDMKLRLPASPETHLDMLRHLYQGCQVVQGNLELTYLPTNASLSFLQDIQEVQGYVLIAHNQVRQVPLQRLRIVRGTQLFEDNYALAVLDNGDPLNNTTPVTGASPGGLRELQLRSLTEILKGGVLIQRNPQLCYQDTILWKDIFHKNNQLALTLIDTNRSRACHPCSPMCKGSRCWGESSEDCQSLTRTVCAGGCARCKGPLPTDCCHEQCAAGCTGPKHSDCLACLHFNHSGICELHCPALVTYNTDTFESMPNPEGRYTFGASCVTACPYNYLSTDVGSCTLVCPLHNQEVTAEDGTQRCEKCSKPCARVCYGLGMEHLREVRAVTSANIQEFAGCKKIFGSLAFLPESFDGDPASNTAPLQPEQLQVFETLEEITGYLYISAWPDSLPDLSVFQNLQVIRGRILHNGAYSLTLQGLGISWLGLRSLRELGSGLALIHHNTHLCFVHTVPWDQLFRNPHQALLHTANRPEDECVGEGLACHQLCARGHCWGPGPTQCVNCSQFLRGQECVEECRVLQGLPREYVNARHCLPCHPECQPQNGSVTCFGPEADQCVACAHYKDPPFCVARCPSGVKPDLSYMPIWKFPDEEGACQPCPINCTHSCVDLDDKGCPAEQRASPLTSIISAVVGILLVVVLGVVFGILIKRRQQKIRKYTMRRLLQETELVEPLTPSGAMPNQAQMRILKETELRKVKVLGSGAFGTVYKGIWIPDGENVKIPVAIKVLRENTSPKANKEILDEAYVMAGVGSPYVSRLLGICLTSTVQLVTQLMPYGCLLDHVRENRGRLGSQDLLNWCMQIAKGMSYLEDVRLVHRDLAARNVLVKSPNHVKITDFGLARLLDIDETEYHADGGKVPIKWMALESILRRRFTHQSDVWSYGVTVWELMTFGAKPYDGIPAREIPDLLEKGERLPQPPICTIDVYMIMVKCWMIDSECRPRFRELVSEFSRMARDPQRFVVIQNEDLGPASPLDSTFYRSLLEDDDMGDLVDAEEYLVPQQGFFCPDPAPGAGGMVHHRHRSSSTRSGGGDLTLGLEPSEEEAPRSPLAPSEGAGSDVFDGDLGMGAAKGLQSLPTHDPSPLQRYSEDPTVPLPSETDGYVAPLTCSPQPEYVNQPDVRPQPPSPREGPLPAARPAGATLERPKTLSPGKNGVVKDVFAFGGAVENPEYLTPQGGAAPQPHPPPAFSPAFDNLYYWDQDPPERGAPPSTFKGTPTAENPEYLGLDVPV

| SMILES | viability [1] [%] | Her2 level [2] | viability [3] | viability [4] | viability [5] | differential viability (reversal) ([6]; H69AR cells + 2 uM doxorubicin) | viability [6, 16] [%] | viability [6, 17] [%] | inhibition [7] | inhibition [8] | growth inhibition [9] | growth inhibition [10] | viability increase [11] | viability [12] | viability [13] | inhibition [14] | RAM network inhibition [15] |
| --- | --- | --- | --- | --- | --- | --- | --- | --- | --- | --- | --- | --- | --- | --- | --- | --- | --- |
| COc1cccc(C2CC(=O)Nc3c2c(=O)n(C)c(=O)n3C)c1OC (stereo not drawn) | 98.5 | 101% (inactive) | 98.5% (inactive) | 93.8% (inactive) | 102% (inactive) | 15.2% (inactive) | 87 | 102 | 1.33% (inactive) | -4.75% (inactive) | -3.2% (inactive) | -1.43% (inactive) | 0.25% (inactive) | 98.9% (inactive) | 95.9% (inactive) | 2.06% (inactive) | 7.39% (inactive) |
| COc1ccc(-c2nc(CSCC(=O)N3CCN(c4cccc(C)c4)C(C)C3)c(C)o2)cc1OC (stereo not drawn) | 102 | 67.5% (inactive) | 102% (inactive) | 54.6% (inactive) | 85.7% (inactive) | -5.97% (inactive) | 91.7 | 85.7 | -2.27% (inactive) | 1.33% (inactive) | -4.45% (inactive) | 8.39% (inactive) | 0.02% (inactive) | 56.9% (inactive) | 56.4% (inactive) | 1.96% (inactive) | 7.25% (inactive) |
| O=C(NC1CCN(Cc2ccccc2)CC1)C1CCN(S(=O)(=O)c2cccc3cccnc23)CC1 | 96.5 | 97.5% (inactive) | 96.5% (inactive) | 86.9% (inactive) | 102% (inactive) | 1.09% (inactive) | 101 | 102 | -0.13% (inactive) | -2.62% (inactive) | 5.75% (inactive) | 1.73% (inactive) | 1.84% (inactive) | 88.3% (inactive) | 96% (inactive) | -0.18% (inactive) | 1.59% (inactive) |
| Cc1cc2cc(CCNC(=O)CC(C)C)c(=O)[nH]c2cc1C | 102 | 128% (inactive) | 102% (inactive) | 93.3% (inactive) | 90.2% (inactive) | 0.865% (inactive) | 89.4 | 90.2 | -3.73% (inactive) | 5% (inactive) | -7.38% (inactive) | -5.57% (inactive) | -0.47% (inactive) | 104% (inactive) | 97.7% (inactive) | 0.365% (inactive) | 0.73% (inactive) |
| CCOC(=O)CCc1c(C)nc2cc(-c3ccc(F)cc3)[nH]n2c1=O | 97 | 99% (inactive) | 97% (inactive) | 97.6% (inactive) | 101% (inactive) | 8.37% (inactive) | 92.2 | 101 | -5.45% (inactive) | -7.33% (inactive) | -13.1% (inactive) | -4.2% (inactive) | -1.53% (inactive) | 95.8% (inactive) | 95.1% (inactive) | 1.8% (inactive) | 1.51% (inactive) |
| CN1CCN(C(=O)C2CCN(S(=O)(=O)c3ccc4c(c3)oc(=O)n4C)CC2)CC1 | 89 | 104% (inactive) | 89% (inactive) | 94.4% (inactive) | 107% (inactive) | 14.3% (inactive) | 92.4 | 107 | -2.95% (inactive) | 9.5% (inactive) | -6.74% (inactive) | -5.41% (inactive) | 1.79% (inactive) | 102% (inactive) | 102% (inactive) | 2.46% (inactive) | 3.79% (inactive) |
| O=C(NCCN1C(=O)C2C3C=CC(C3)C2C1=O)N1CCCCC1 (stereo not drawn) | 122 | 112% (inactive) | 122% (inactive) | 100% (inactive) | 103% (inactive) | 6.97% (inactive) | 96.5 | 103 | 4.93% (inactive) | -4.83% (inactive) | -11.7% (inactive) | 0.245% (inactive) | -0.67% (inactive) | 102% (inactive) | 95.1% (inactive) | 2.13% (inactive) | 3.08% (inactive) |
| Cc1cc(C(N)=O)c2cc(Br)ccc2n1 | 95.5 | 95.5% (inactive) | 95.5% (inactive) | 109% (inactive) | 91.2% (inactive) | 8% (inactive) | 83.2 | 91.2 | -1.35% (inactive) | 0.49% (inactive) | -1.99% (inactive) | -7.49% (inactive) | -2.23% (inactive) | 98.3% (inactive) | 96.5% (inactive) | 0.94% (inactive) | 0.89% (inactive) |
| CC(NC(=O)C1CC1)C(c1cccs1)N1CCN(c2ccccc2)CC1 (stereo not drawn) | 95.5 | 96% (inactive) | 95.5% (inactive) | 105% (inactive) | 89.5% (inactive) | -4.32% (inactive) | 93.8 | 89.5 | -4.13% (inactive) | -5.57% (inactive) | -6.42% (inactive) | 6.87% (inactive) | 0.65% (inactive) | 92% (inactive) | 93.2% (inactive) | 2.08% (inactive) | -0.26% (inactive) |
